Test results published in PubChem BioAssay (Tox21).
Records with an inconclusive call do not appear. Values without a mark were called inactive. Activity calls are given as the source filed them. Calls follow the shape of the dose curve; as a rule, active = well fitted cell-killing curve with a large enough effect in the repeat runs; inconclusive = weak or mixed curves, or effect the other way; inactive = flat fitted curve, though single readings scatter.

Assay: qHTS assay to identify small molecule antagonists of the androgen receptor (AR) signaling pathway using the MDA cell line - cell viability counter screen (AID 743041; also: nearly all actives have a fitted effect of over 45% in size)
Settings: MDA-kb2 viability, CellTiter-Fluor, 16 h, cells co-treated with R1881 androgen agonist; series mostly up to 70.3 µM; viability change, negative = cytotoxic: at the top concentration
Source text: National Center for Advancing Translational Sciences [NCATS]
NIH Chemical Genomics Center [NCGC]
U.S. Environmental Protection Agency [EPA]
National Institutes of Environmental Health Sciences [NIEHS]
National Toxicology Program [NTP]
U.S. Food and Drug Administration [FDA]
Androgen receptor (AR), a nuclear hormone receptor, plays a critical role in AR-dependent prostate cancer and other androgen related diseases. Endocrine disrupting chemicals (EDCs) and their interactions with steroid hormone receptors like AR may cause disruption of normal endocrine function as well as interfere with metabolic homeostasis, reproduction, developmental and behavioral functions. To identify the compounds that inhibit AR signaling, MDA-kb2 AR-luc cell line (from ATCC, deposited by Wilson et al.) was used to screen the Tox21 10K compound library. MDA-kb2 AR-luc cell line is human breast carcinoma cell line that was stably transfected with a luciferase reporter gene under control of the MMTV promoter containing response elements for both androgen receptor (AR) and glucocorticoid receptor (GR). The cytotoxicity of the Tox21 compound library against the MDA-kb2 AR-luc cell line was tested in parallel by measuring the cell viability using CellTiter-Fluor assay (Promega, Madison, WI) in the same wells.
Tox21 Assay Protocol Summary:
MDA-kb2 AR-luc cells were dispensed at 3,000 cells/4 uL/well of culture medium into white wall/solid-bottom 1536-well plates using a Multidrop Combi (ThermoFisher Scientific, Waltham, MA) dispenser. After the assay plates were incubated at a 37C and 0% CO2 for 5 hr, 23 nL of compounds dissolved in DMSO, positive controls or DMSO only was transferred to the assay plate by a Pintool station (Kalypsys, San Diego, CA), followed by addition of 1 uL of agonist (R1881) in culture medium using a Bioraptr Flying Reagent Dispenser (FRD) workstation (Beckman Coulter, Indianapolis, IN, USA). The plates were incubated at a 37C and 0% CO2 for 16 h. After 15.5 h incubation, 1uL of CellTiter-Fluor reagent (Promega) was added using a Bioraptr FRD to each plate for measuring cytotoxicity. The fluorescence intensity was quantified on a ViewLux plate reader (PerkinElmer, Shelton, CT) following 30 min incubation at 37C and 0% CO2.
% is scaled to controls: 0 for no effect and ±100 for the full control effect.

Compared with `O=C(O)[C@@H]1[C@H]2C[C@H]3c4[nH]c5ccccc5c4CCN3C[C@@H]2CC[C@@H]1O`, `CN(C)CCCOc1nn(Cc2ccccc2)c2ccccc12` is higher in “viability change, negative = cytotoxic” value: 1.11% [at 32.5 µM] for the first, 3.29% [at 32.5 µM] for the second.

First: Cn1c(=O)c2c(ncn2CC(O)CO)n(C)c1=O (stereo not given)
Second: CCN(CC)CCc1nc(-c2ccccc2)no1
The “viability change, negative = cytotoxic” value of the first is higher: -2.04% [at 32.5 µM] for the first, -6.67% [at 32.5 µM] for the second.

Compared with `CCCCCCCCCC=O`, `CCCCOC(=O)c1ccccc1C(=O)OCC(CC)CCCC` (stereo not given) is lower in “viability change, negative = cytotoxic” value: 3.71% for the first, -3.3% for the second.

Going from `CN(C(=O)CCCOc1ccc2[nH]c(=O)ccc2c1)C1CCCCC1` to `COc1ccc([C@@H]2Sc3ccccc3N(CCN(C)C)C(=O)[C@@H]2OC(C)=O)cc1`, the “viability change, negative = cytotoxic” value rises from 2.33% to 2.44%.

Going from `CN(C)CCCNCCCN` to `CCCCOCCOCCOCCOCCO`, the “viability change, negative = cytotoxic” value falls from 1.57% to -4.05%.

Going from `CC(C)c1ccccc1C(C)C` to `Cc1ccc(O)c([C@H](CCN(C(C)C)C(C)C)c2ccccc2)c1`, the “viability change, negative = cytotoxic” value falls from -2.28% to -11.1%.

Going from `O=C(c1ccc(O)cc1)c1ccc(O)cc1` to `O=C(O)c1cccc(N(Cc2cccnc2)c2ccc(OC(F)F)c(OC(F)F)c2)c1`, the “viability change, negative = cytotoxic” value falls from 7.09% to -1.95%.

Going from `COC(=O)CSc1cc(N=c2sc(=O)n3n2CCCC3)c(F)cc1Cl` to `O=C(CCN1CCN2CCCC2C1)N1c2ccccc2Sc2ccc(Cl)cc21` (stereo not given), the “viability change, negative = cytotoxic” value falls from 6.78% to -18.1%.

Going from `CC[C@@H]1C[C@H](N(Cc2cc(C(F)(F)F)cc(C(F)(F)F)c2)C(C)=O)c2cc(C(F)(F)F)ccc2N1C(=O)OC(C)C` to `CCN1CCC[C@H]1CNC(=O)c1c(OC)ccc(Br)c1OC`, the “viability change, negative = cytotoxic” value rises from 13.1% to 25.2%.

Compared with `CCC(=O)OC(C)(C)C1CC=C(C)CC1` (stereo not given), `CC(=O)/C(C)=C/C1C(C)=CCCC1(C)C` (stereo not given) is higher in “viability change, negative = cytotoxic” value: -0.421% for the first, 0.56% for the second.

Compared with `SC1CCCC1`, `CC(C)(C)C1CCCCC1O` (stereo not given) is higher in “viability change, negative = cytotoxic” value: 1.81% for the first, 35.1% for the second.

Going from `C=CC(=O)OCCOC(=O)CCC(=O)O` to `CC(C)CCCCCCOC(=O)c1ccc(C(=O)OCCCCCCC(C)C)c(C(=O)OCCCCCCC(C)C)c1`, the “viability change, negative = cytotoxic” value falls from 7.33% to -2.82%.

First: Cc1c(Cn2ccnc2)c2ccccc2n1CCC(=O)O
Second: CC(=O)SCc1ccco1
The “viability change, negative = cytotoxic” value of the first is higher: 11.6% for the first, -7.56% for the second.

Compared with `FC(F)(F)C(F)(F)C(F)(F)C(F)(F)C(F)(F)C(F)(F)CCI`, `COc1cc(C(C)(C)C)c(O)c(C(C)(C)C)c1` is lower in “viability change, negative = cytotoxic” value: -0.417% for the first, -17% for the second.

First: O=C(O)/C=C/c1cnc[nH]1
Second: CC(=O)[C@@]1(O)CC[C@H]2[C@@H]3C[C@H](C)C4=CC(=O)CC[C@]4(C)[C@H]3CC[C@@]21C
The “viability change, negative = cytotoxic” value of the first is higher: -1.93% for the first, -14% for the second.

Compared with `S=C(S)NCCNC(=S)S`, `CCCC[C@H]1CN(CC2CCOCC2)C(=O)OC12CCN(C1(C)CCN(C(=O)c3c(C)ncnc3C)CC1)CC2` is lower in “viability change, negative = cytotoxic” value: 10.8% for the first, 0.149% for the second.

With `O=[N+]([O-])c1cccc(Cl)c1Cl` the “viability change, negative = cytotoxic” value was -9.09%.

Compared with `CC(C)(C)c1ccc(OCC2CO2)cc1` (stereo not given), `CC(C)(C)c1cc(CO)cc(C(C)(C)C)c1O` is lower in “viability change, negative = cytotoxic” value: -0.866% [at 95 µM] for the first, -6.39% [at 95 µM] for the second.

First: Cc1ccc2c(ccc3ccccc32)c1
Second: O=c1[nH]cnc2ccccc12
The “viability change, negative = cytotoxic” value of the first is higher: 16.1% [at 95 µM] for the first, -0.411% [at 95 µM] for the second.

Going from `CCOC(=O)CC(=O)c1cc(F)c(Cl)nc1Cl` to `O=C(Cl)c1c(Cl)cccc1Cl`, the “viability change, negative = cytotoxic” value rises from -3.09% [at 95 µM] to -1.51% [at 95 µM].

For `O=C(c1ccccc1)c1ccc2n1CCC2C(=O)O` (stereo not given), the Potency was “inactive”.
